High-throughput results (PubChem)
NPYLR7 ag – activates Aedes aegypti NPYLR7 receptor | AID 1259423 | activation, % at 10 µM | 270,000 tested, 0.15% active | HEK293T NPYLR7/Galpha15, GCaMP6s calcium fluorescence; in the data active = activation above about 40%;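 also: 0% = vehicle and 100% = reference agonist at the receptor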
mcGAS lum – inhibitors of mouse cGAS; recombinant cGAS, Kinase-Glo ATP depletion luminescence; Q8C6L5; inhibition, % at 12.5 µM; 160,000 tested, 0.15% active;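 also: 0% = negative control wells and 100% = reference inhibitor with no enzyme activity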
hcGAS lum – human cGAS inhibition; inhibition, % at 12.5 µM; 290,000 tested, 0.081% active; Q8N884; recombinant h-cGAS, ATP depletion, Kinase-Glo luminescence;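 also: 0% = vehicle reaction and 100% = reaction without DNA for no activity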
Target sequence (Q8N884 whole entry, looked up): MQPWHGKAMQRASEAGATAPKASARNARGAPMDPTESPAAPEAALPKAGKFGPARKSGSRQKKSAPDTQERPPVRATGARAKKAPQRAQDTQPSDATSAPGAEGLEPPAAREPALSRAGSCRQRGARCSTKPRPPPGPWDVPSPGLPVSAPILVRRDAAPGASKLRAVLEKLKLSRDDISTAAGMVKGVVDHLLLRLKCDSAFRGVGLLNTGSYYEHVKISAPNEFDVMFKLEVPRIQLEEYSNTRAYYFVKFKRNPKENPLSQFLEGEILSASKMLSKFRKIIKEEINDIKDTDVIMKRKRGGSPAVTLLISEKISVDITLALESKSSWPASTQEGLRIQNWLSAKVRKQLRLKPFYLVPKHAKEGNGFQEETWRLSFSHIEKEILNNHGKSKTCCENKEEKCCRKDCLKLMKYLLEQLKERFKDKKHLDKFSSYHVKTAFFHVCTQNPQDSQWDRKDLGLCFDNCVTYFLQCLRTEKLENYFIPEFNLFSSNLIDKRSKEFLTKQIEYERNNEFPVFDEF
Numbers without * were called inactive; / = no result shown; ! = not active in a repeat. In the library only some 0.28% were active in any assay of this set; here they are far more common. Rule as the data show it, unless noted: active = inhibition above about 40%; inactive = the rest.

SMILES	NPYLR7 ag	mcGAS lum	hcGAS lum
O=C(C1CC1)N(CCN1CCOCC1)Cc1c(-c2ccccc2)noc1N1CCCCC1	9	-7	-4
CNc1cc(-c2ccc(CN)cn2)c2cc[nH]c2n1	24	-10	-2
CCN(CC)C(=O)Oc1ccc2c(ccn2Cc2ccc(Br)cc2)c1-c1ccc(OC)cc1	-11	-1	-1
N#CC(C(=O)C(F)(F)F)c1nc2ccccc2s1 (configuration not stated)	1	/	44*
O=C(O)CN1C(=O)C(=NN2C(=O)CSC2=S)c2ccccc21	-3	/	43*
CCN(CC)c1ccc2c(-c3ccccc3C(=O)O)c3ccc(=[N+](CC)CC)cc-3oc2c1	44*	-28	-49
CSc1ccccc1NC(=O)c1cccc2cccnc12	6	/	1
Cc1cc(C(=O)NCCc2ccccc2)n2nc(C(C)(C)C)cc2n1	18	-5	-6
Cc1cc(O)c(CN2CCN(C)CC2)c2c1C(=O)/C(=C/c1cc3ccccc3o1)O2	8	-9	-8
O=C(COc1ccc(Cl)cc1)N1CCCC(OCc2ccc(F)cc2)C1 (configuration not stated)	5	-5	-3
CCCc1[nH]n(-c2ccc(Cl)c(Cl)c2)c(=O)c1/C=C1\NC(=O)N(Cc2ccc(C)cc2)C1=O	56*	-9	-2
COc1cccc(OC)c1-c1cnn(Cc2ccccc2)c1	9	-9	-3
Cc1cc(N)c2ccccc2[n+]1CCCCCCCCCC[n+]1c(C)cc(N)c2ccccc21	-4	-2	91*!
CCn1cc(C(CC(=O)N2CCN(c3cccc(Cl)c3)CC2)c2ccc3c(c2)OCO3)c2ccccc21 (configuration not stated)	10	-4	-5
O=C1NC(=S)NC(=O)C1=Cc1ccc(-c2cc([N+](=O)[O-])ccc2O)o1	-16	42*	51*
CCN(CC)CCNc1nc2c(F)cccc2s1	4	/	-10
CCOC(=O)c1cc(O)c(C(=O)OCC)s1	62*!	-4	-3
CCOC(=O)c1ccccc1-c1c2ccc(=N)cc-2oc2cc(N)ccc12	120*	-12	-2
Cc1cc(C(=O)Nc2nc3c(F)cc(F)cc3s2)nn1C	-7	/	0
Fc1cccc(CN(Cc2ccccc2)Cc2cccn2Cc2cccc(C(F)(F)F)c2)c1	-2	-4	-4
CCOc1ccc(CC(=O)Oc2coc(CSc3nccc(C)n3)cc2=O)cc1	-1	59*	0
OC(COc1cc(Cl)ccc1Cl)CN1CCc2sccc2C1 (configuration not stated)	-1	/	-4
Cc1ccc(C)c(OCCN(C)C(=O)c2cc3ncc(CCO)cn3n2)c1	2	/	-2
Cc1cc(O)c(CN2CCOCC2)c2c1C(=O)/C(=C/c1cc3ccccc3o1)O2	28	-3	-1
N=C1/C(=C/c2cccs2)C(=O)N=C2SC(c3ccccc3)=NN12	-1	/	56*
SMILES	NPYLR7 ag	mcGAS lum	hcGAS lum
Brc1ccsc1/C=C/c1cccs1	-4	/	-9
NC(=O)C(NC(=O)c1cccc(Cl)c1)c1ccccc1 (configuration not stated)	0	/	-5
CCn1c(CNC(=O)CN2CCSC2=O)nc2ccccc21	1	/	2
COc1ccc(-c2cnc3ncnn3c2N2CCCN(C(=O)C3CCCCC3)CC2)cc1OC	0	-9	-7
CCS(=O)(=O)Oc1cccc(-c2nc3cc(S(=O)(=O)CC)ccc3o2)c1	13	-6	-5
COc1cccc(CNC2CC2)c1OCc1nc(CO)cs1	46*	/	-2
CCc1ccccc1C1c2cccn2CCCN1Cc1ccccc1[N+](=O)[O-] (configuration not stated)	12	-3	1
CCOC(=O)c1cc(C(=O)OCC)c2c(C)cc(C)cc(C)c1-2	-7	/	-27
CCn1c(SCc2ccccc2F)nc2c([nH]c3ccccc32)c1=O	-1	-6	-7
COc1ccc(CCN2C3CCC2CC(NC(=O)C24CC[C@@](C)(C(=O)O2)C4(C)C)C3)cc1OC (some centres not stated)	4	-3	-3
CCCCc1ccc(-c2ccc(-n3cncc3C(=O)NCCc3ccccc3OC)cc2)cc1	11	-6	-1
CCCN(C)c1cc(Oc2ccc(F)cc2)ncn1	-8	-4	-5
O=C(/C=C/c1cccc([N+](=O)[O-])c1)n1cnc2ccccc21	4	42*	-2
COc1cc(-c2cc(=O)c3c(O)c(OC)c(OC)c(OC)c3o2)cc(OC)c1OC	-3	/	0
CCOC(=O)c1ccc(N2C=C(C(=O)N3CCCC3)S(=O)(=O)c3ccc(F)cc32)cc1	1	/	-3
O=C(CCC1CCCC1)Nc1nc(-c2ccccc2Cl)cs1	-3	/	3
COc1cccc(-n2c(O)c(C=Nc3cc(OC)ccc3OC)c3ccccc3c2=O)c1	52*	-6	-3
COc1ccc(/C=C2N=C(/C=C/c3cccc(Cl)c3Cl)OC\2=O)c(OC)c1OC	-4	/	-6
NC1CCN(c2ccccc2C(=O)NCc2ccncc2)CC1	21	/	-4
CCOC(=O)c1nc2ccccc2nc1N1CCN(C(=O)N2CCOCC2)CC1	52*	/	-6
N#CC(C(=O)COc1cc(F)ccc1F)c1nc2ccccc2s1 (configuration not stated)	9	/	-9
O=C1C(Cl)=C(N2CCOCC2)C(=O)N1c1ccc(Cl)c(Cl)c1	22	50*	-2
OCCC1CN(Cc2cc3ccccc3[nH]2)CCN1Cc1cccs1 (configuration not stated)	6	-10	-9
COc1ccc(CCN2COc3ccc4c(c3C2)O/C(=C\c2ccncc2)C4=O)cc1	39	12	0
CCC(=O)Nc1sc2c(c1-c1nc3ccccc3s1)CCN(CC)C2	28	100*	73*
SMILES	NPYLR7 ag	mcGAS lum	hcGAS lum
CCCc1nc(C(=O)NCc2noc(-c3ccco3)n2)cs1	-3	1	2
O=C1CCCCCN1CP(=O)(O)CN1CCCCC1	/	-4	-8
O=c1cc(CSc2ccc3c(c2)OCCO3)c2c(ccc3ccccc32)o1	-2	/	-3
O=[N+]([O-])c1cc([N+](=O)[O-])c2oc(-c3ccccc3)c(Br)c2c1O	-9	91*	82*
Cc1ccnc(SCc2cc(=O)c(OC(=O)COc3ccc(F)cc3)co2)n1	-16	-1	1
Cc1ccc(Nc2ncccc2Cl)cc1	0	/	-16
O=c1[nH]c2ccc(S(=O)(=O)Nc3ccccc3Oc3ccccc3Cl)cc2o1	13	/	10
CN(Cc1cnc2ccccc2n1)C(=O)C1CC2(CCNCC2)CN1 (configuration not stated)	58*	-9	-6
COc1ccccc1C1CC(c2cccc(F)c2)=NN1C(=O)CN1CCC2(CC1)OCCO2 (configuration not stated)	2	-4	-4
COc1cc(/C=C2/SC(=S)N(CC(=O)O)C2=O)cc(Br)c1O	-1	-4	-12
N#CC(C#N)=CC(=N)C(C#N)c1cc(O)c(O)c(O)c1 (configuration not stated)	7	51*	12
